Experimental findings from PubChem BioAssay (NCI) are described below.

This is part of a sample that, as a whole, favours compounds with a hit. Of some 83,000 tested, about 20% had one in any assay.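 Method: cells in 96-well plates; compound added at one concentration; 48 h incubation; percent growth measured; values under 10 scored active.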 A number with no mark means an inactive call. Activity calls are given as the source filed them.

Common to all, as to assay: NCI-60 one-dose screen, 48 h (100 = growth as untreated, 0 = no growth, -100 = all killed)
Holding throughout (settings): 10 µM unless noted

The subject of experiment [1] is NCI-H23 lung.
The subject of experiment [2] is NCI-H226 lung.
The subject of experiment [3] is NCI-H322M lung.
Experiment [4] concerns HOP-62 NSCLC.
The subject of experiment [5] is NCI-H460 lung.
For experiment [6], the system named is HOP-92 NSCLC.
The subject of experiment [7] is NCI-H522 lung.
Experiment [8] concerns A549/ATCC NSCLC.
The test system of experiment [9] is 786-0 renal.
The subject of experiment [10] is COLO 205 colon.

With `Clc1ncnc2nc[nH]c12`, the growth in experiment [1] was 94.4%; in [2], 96.3%; in experiment [3], 104%; in experiment [4], 83.7%; in experiment [5], 103%; in experiment [6] it was 68.8%. Besides, the growth in experiment [7] is 70.5%; in [8], 101%; in [9] it was 101%; in [10], 101%.

Take `OCC1CCC(O)C(CO)N1` (stereo not given): the growth in experiment [1] is 110%; in experiment [2], 104%; in experiment [3] it was 113%; in [4] it was 101%; in [5] it was 107%; in experiment [6], 119%. Further, the growth in experiment [7] was 103%; in experiment [8] it was 94.2%; in experiment [9], 109%; in experiment [10], 95%.

For `COc1ccc(C2CCCCC2=O)cc1` (stereo not given), the growth in experiment [1] was 108%; in experiment [2], 113%; in [3] it was 113%; in experiment [4] it was 95.5%; in experiment [5], 108%; in experiment [6], 98.9%. The growth in experiment [7] was 106%; in experiment [8], 104%; in [9], 105%; in experiment [10] it was 104%.

In the case of `O=C1NC(=O)C(c2ccccc2)O1` (stereo not given), the growth in [1] is 102%; in experiment [2], 105%; in [3] it was 98.9%; in [4] it was 104%; in experiment [5] it was 109%; in experiment [6] it was 104%. Moreover, the growth in experiment [7] is 90.2%; in experiment [8], 100%; in experiment [9], 90.3%; in [10] it was 108%.

Turning to `Cc1c(Cl)cccc1NC(=S)NC(=O)c1ccccc1`, the growth is 85.5% in [1]; 90.8% in experiment [2]; 97.4% in [3]; 110% in [4]; 103% in experiment [5]; 71.8% in experiment [6]. The growth in [7] is 59%; in [8] it was 75%; in experiment [9], 120%; in [10] it was 109%.

On to `C1CCc2onc(-c3noc4c3CCCCC4)c2CC1`, for which the growth in [1] was 110%; in experiment [2] it was 123%; in experiment [3] it was 102%; in [4], 101%; in experiment [5] it was 140%; in [6], 93.6%. The growth in [7] was 95.8%; in [8] it was 102%; in experiment [9], 103%; in experiment [10] it was 118%.

Consider `CCOC(=O)C(C#N)=C1CCN(C)CC1`, for which the growth in experiment [1] is 94.3%; in experiment [2], 111%; in experiment [3], 107%; in [4], 104%; in experiment [5], 111%; in experiment [6], 97.9%. For the same molecule, the growth in [7] is 105%; in experiment [8], 101%; in [9] it was 110%; in experiment [10], 108%.

On to `Cc1cc2c3ccc(C)[n+](C)c3ccc2n1C`, for which the growth is 23.3% in [1]; 80.9% in [2]; 99.5% in experiment [3]; 33.8% in experiment [4]; 61.7% in experiment [5]; 44.4% in experiment [6]. Besides, the growth is 49.7% in [7], -0.921% (active) in [8], 53.4% in experiment [9] and 10.7% in experiment [10].

`C/C(O)=C(/C=N\C(=S)Nc1ccc(S(=O)(=O)Nc2nccs2)cc1)C(=O)Nc1ccccc1C`: the growth in experiment [1] was 94.6%; in experiment [2], 73.2%; in experiment [3], 99.7%; in experiment [4], 96.1%; in experiment [5], 102%; in experiment [6], 87.5%. For the same molecule, the growth is 91.6% in experiment [7], 92.6% in [8], 96.7% in experiment [9] and 104% in experiment [10].

With `O=Cc1ccc(O)c(O)c1`, the growth in experiment [1] was 100%; in [2], 95.9%; in experiment [3], 104%; in experiment [4] it was 97.1%; in experiment [5], 98.9%; in experiment [6], 84.9%. Further, the growth was 84.3% in experiment [7], 89.4% in [8], 101% in experiment [9] and 95.4% in experiment [10].

Turning to `BrCc1cccc(C[P+](c2ccccc2)(c2ccccc2)c2ccccc2)c1`, the growth was 87% in experiment [1]; 73.7% in [2]; 89% in [3]; 33.8% in [4]; 48.5% in [5]; 32% in experiment [6]. Besides, the growth was 24.6% in experiment [7], 69.4% in [8], 98.8% in [9] and -35.3% (active) in [10].

For `O=C(NCCc1ccccc1)/C(=C\c1ccc(Cl)cc1Cl)NC(=O)c1ccccc1`, the growth is 91.2% in [1]; 101% in [2]; 101% in experiment [3]; 98.7% in experiment [4]; 97.1% in [5]; 80.5% in experiment [6]. Moreover, the growth in experiment [7] was 90%; in experiment [8], 101%; in [9], 107%; in experiment [10], 92.9%.

Take `Cn1c(=O)[nH]c2ccccc2c1=O`: the growth in experiment [1] is 104%; in experiment [2], 109%; in experiment [3], 105%; in experiment [4], 99.6%; in experiment [5], 111%; in [6], 143%. Besides, the growth was 96.6% in experiment [7], 100% in experiment [8], 97.5% in [9] and 114% in experiment [10].

For `CCCC(=O)c1cccs1`, the growth in [1] is 95.3%; in experiment [2], 93.2%; in experiment [3], 112%; in [4], 99.9%; in [5], 105%; in [6], 84.7%. Besides, the growth was 107% in experiment [7], 99.3% in experiment [8], 92.1% in experiment [9] and 111% in [10].

`O=C1C=CC(=O)C2=C1CCCC2`: the growth in experiment [1] was 86.4%; in experiment [2], 79.6%; in [3] it was 92%; in [4] it was 92.4%; in experiment [5], 95.9%; in experiment [6], 135%. Moreover, the growth is 94% in [7], 95.8% in [8], 107% in experiment [9] and 110% in experiment [10].

`O=C(O)c1cc(I)ccc1O`: the growth in experiment [1] was 103%; in [2], 99%; in experiment [3], 95.7%; in [4], 100%; in experiment [5], 108%; in [6], 121%. Moreover, the growth in [7] is 111%; in experiment [8], 93.3%; in experiment [9], 107%; in experiment [10], 127%.

For `CC(=O)c1cccc(O)c1`, the growth in [1] was 96.6%; in experiment [2], 103%; in [3], 106%; in experiment [4], 93%; in experiment [5], 105%; in [6], 103%. Moreover, the growth in experiment [7] is 88.9%; in experiment [8], 98.9%; in [9], 96%; in experiment [10], 110%.

Take `N#CC1(O)CCCCC1`: the growth was 114% in experiment [1]; 100% in experiment [2]; 97.8% in [3]; 95.2% in experiment [4]; 107% in [5]; 96.5% in experiment [6]. Besides, the growth was 88.6% in experiment [7], 92.1% in [8], 105% in [9] and 109% in experiment [10].

For `CC(c1ccccc1)N1C(=O)CSC1=S` (stereo not given), the growth is 51.2% in experiment [1]; 83.2% in experiment [2]; 74.9% in [3]; 59.2% in [4]; 0.475% (active) in [5]; 47.5% in experiment [6]. Besides, the growth was -14.2% (active) in experiment [7], 78.8% in experiment [8], 21.2% in experiment [9] and 1.28% (active) in experiment [10].

As to `COc1cccc(C(=O)NNC(=O)c2cccc3ccccc23)c1`, the growth is 107% in [1]; 105% in experiment [2]; 122% in [3]; 97.7% in experiment [4]; 117% in experiment [5]; 97.2% in experiment [6]. For the same molecule, the growth was 102% in experiment [7], 96% in [8], 104% in experiment [9] and 108% in [10].

With `Cc1cccc(-[n+]2noc(N)n2)c1`, the growth in [1] is 85.5%; in experiment [2], 80.8%; in [3], 87.7%; in [4], 87.3%; in [5] it was 80.9%; in [6], 65%. For the same molecule, the growth in experiment [7] was 50.9%; in [8], 102%; in experiment [9], 93.8%; in experiment [10], 95.7%.

For `COc1cccc(N=CNc2cccc(OC)c2)c1`, the growth in experiment [1] is 98.3%; in experiment [2], 99.7%; in experiment [3] it was 96%; in [4] it was 103%; in experiment [5] it was 109%; in [6], 93.5%. Moreover, the growth in [7] is 85.6%; in experiment [8] it was 92.4%; in [9] it was 98.8%; in [10], 107%.

On to `Nc1c(Br)cc(O)c2c1C(=O)c1ccccc1C2=O`, for which the growth in experiment [1] was 32.8%; in [2], 108%; in experiment [3], 98.7%; in experiment [4], 117%; in [5] it was 102%; in experiment [6] it was 70.9%. In addition, the growth in experiment [7] was 54%; in experiment [8] it was 96.1%; in experiment [9], 106%; in experiment [10], 135%.

`OCCc1ccc(Cl)cc1`: the growth is 104% in [1]; 99.9% in [2]; 101% in [3]; 95.9% in experiment [4]; 109% in experiment [5]; 105% in experiment [6]. In addition, the growth is 89.8% in experiment [7], 88.8% in experiment [8], 95.6% in [9] and 109% in experiment [10].

For the molecule `O=C(NC1CCCCC1)c1ccc(Cl)cc1`, the growth in experiment [1] was 95.7%; in experiment [2], 92.5%; in experiment [3] it was 98.1%; in [4], 92.8%; in experiment [5], 101%; in experiment [6], 95%. For the same molecule, the growth in experiment [7] was 96.2%; in experiment [8], 99.9%; in experiment [9], 103%; in [10], 109%.

For the molecule `C(=C\c1ccncc1)/c1ccncc1`, the growth in experiment [1] is 98.7%; in experiment [2], 96.4%; in [3], 90.8%; in [4], 101%; in [5], 107%; in experiment [6], 87.9%. Further, the growth in experiment [7] is 5.51% (active); in experiment [8] it was 96.5%; in experiment [9] it was 107%; in experiment [10], 115%.

For `CN(C)c1ccc2c(N(C)C)cc(N(C)C)nc2c1`, the growth was 97.5% in experiment [1]; 83.2% in experiment [2]; 64.9% in experiment [3]; 82.1% in [4]; 82.7% in experiment [5]; 69.8% in [6]. The growth in experiment [7] was 79.3%; in experiment [8] it was 98.5%; in experiment [9], 94.8%; in experiment [10] it was 65%.

On to `Cc1cc(Cc2ccccc2)c(O)c(Cc2ccccc2)c1`, for which the growth was 82.5% in [1]; 85.9% in [2]; 97.3% in experiment [3]; 85.5% in [4]; 99.4% in experiment [5]; 90% in experiment [6]. For the same molecule, the growth in experiment [7] was 78%; in [8] it was 76.5%; in [9], 86.6%; in [10], 106%.
